High-throughput results as filed in PubChem BioAssay.
SARS PLpro yeast – qHTS of Yeast-based Assay for SARS-CoV PLP | S. cerevisiae expressing SARS-CoV PLpro, growth rescue | Potency, µM (highest dose often 32.9 µM), actives largely listed as activators | hit rate 0.19% among 330,000 | AID 485353, 2010; note: nearly all actives have a fitted effect of over 55% in size
Shiga toxin inh – A qHTS for Small Molecule Inhibitors of Shiga Toxin; Vero cells, Shiga toxin protein synthesis inhibition reporter; inhibition, % at 38.7 µM; AID 2315, 2010; hit rate 9.2% among 290,000; in the data active = inhibition mostly above about 28%, no sharp cut-off; inactive = mostly below about 43%
NS1 function inh – qHTS Assay for Inhibitors of Influenza NS1 Protein Function; hit rate 0.4% among 270,000; Potency, µM (doses to about 46.1 µM); note: actives are rising curves; nearly all actives have a fitted effect of over 50% in size
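OD600 was taken as the measure of yeast growth restored by compound in an NS1-expressing S. cerevisiae strain. Cells had been washed out of glucose medium and diluted 1:100 into galactose -URA medium, pH 6.0.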
CHX counter – Cycloheximide Counterscreen for Small Molecule Inhibitors of Shiga Toxin; cell reporter, cycloheximide protein synthesis inhibition counterscreen; max response, %; hit rate 12% among 300,000; AID 2314, 2010; in the data active = max response mostly above about 13%, no sharp cut-off; inactive = mostly below about 14%; note: read at 38.3 µM for the half of the compounds with a filed dose
A number is an active result; - = inactive; ? = inconclusive; . = not tested or not shown; + = active, no number. Hits are enriched below; roughly 12% of the tested compounds scored in any of these assays. Unless noted, calls come from the whole dose curve.

SMILES | SARS PLpro yeast | Shiga toxin inh | NS1 function inh | CHX counter
C[C@@H](NC(=O)/C(C#N)=C/c1ccc(O)c(O)c1)c1ccccc1 | . | . | - | .
CCOc1ccc(-c2nnc(-c3ccccc3)n2-c2ccccc2)cc1 | - | - | - | 42
CCOC(=O)c1c(C)[nH]c2c1cc(O)c1ccccc12 | - | 65.2 | - | 33.5
O=c1c2ccccc2cnn1-c1ccc(Cl)nn1 | - | 42 | - | 18
O=C1/C(=C/c2ccco2)SC(=S)N1CCC(=O)N1CCCCC1CCO (centres undefined) | - | - | - | 11.0
COCCCN1C(=O)C(=O)/C(=C(/O)c2ccc(S(=O)(=O)N3CCOCC3)cc2)C1c1ccc(OC)cc1 (centres undefined) | - | - | - | -
O=C(CN1C(=O)CCC1=O)c1ccc(-c2ccccc2)cc1 | - | 82.8 | - | 62.8
CCc1ccc(NC(=O)Cn2ncc3c4ccccc4n(C)c3c2=O)cc1 | - | - | - | -
O=C(CNC(=O)c1ccc(Br)cc1)OCc1cc([N+](=O)[O-])cc2c1OCOC2 | - | - | . | -
COC(=O)C(C)Sc1nc(-c2ccc(OC)cc2)nc2c1c(=O)n(C)c(=O)n2C (centres undefined) | . | . | - | .
CC1CCCC(=NNC(=O)C2COc3ccccc3O2)C1 (centres undefined) | - | . | . | .
S=C(Nc1ccccn1)Nc1ccccc1Cl | - | 72 | - | 35
Cc1ccc2[nH]c3c(NCCN4CCOCC4)ncnc3c2c1 | - | 53 | - | 14
O=[N+]([O-])c1ccc2cn[nH]c2c1 | - | - | - | -
O=C(CSc1nccc(-c2ccc(Br)cc2)n1)NCCc1ccccc1 | - | - | - | -
Cc1ccc2c(Cl)c(C(=O)NCCc3ccccc3)sc2c1 | - | 124 | - | 48
CC(C)c1ccc(NC(=S)NNC(=O)c2cccnc2)cc1 | - | - | - | -
CN1N=C(C(=O)N2CCCC(C(=O)c3cccc(C(F)(F)F)c3)C2)CCC1=O (centres undefined) | - | - | - | -
Cc1ccc(CNC(=O)C2CCC(CNS(=O)(=O)c3cccs3)CC2)cc1 (centres undefined) | - | - | - | -
Clc1cccc(CSc2nnc(-c3c[nH]c4ccccc34)o2)c1 | - | - | - | 9.8
Cc1cccc(NC(=O)Nc2ccc(C)cc2Br)c1 | - | 61 | - | 32
CC(=O)c1cccc(N(CC(=O)NC2CCCCC2)C(=O)c2csnn2)c1 | - | - | - | -
Cc1noc2ncnc(Sc3ccc(Br)cc3)c12 | - | - | - | -
Cc1cc(=O)[nH]c(N/N=C/c2cccs2)n1 | - | - | - | 23.3
O=C1CCN(CCc2ccccc2)CCN1CCSc1ccccc1 | - | - | - | 23
SMILES | SARS PLpro yeast | Shiga toxin inh | NS1 function inh | CHX counter
O=C(NCc1nc(-c2ccc(C(F)(F)F)cc2)no1)Nc1cc(Cl)cc(Cl)c1 | - | - | - | -
Cc1ccccc1/C=N/N1CCN(c2ccccc2)CC1 | - | 103 | - | 50
CCOC(=O)c1cc2c(cn1)[nH]c1ccccc12 | - | 59 | - | 27
CN(C)c1cccc(/C=C(\C#N)c2ccccc2)c1 | - | 77 | - | 42
O=C(O)/C=C/C(=O)Nc1cccc2cccnc12 | - | - | - | -
Cc1ccc(CC2CC(=O)N(CCc3ccccc3)C2=O)cc1 (centres undefined) | - | - | - | 19
Cc1ccccc1NC(=S)NCc1cccs1 | - | - | - | -
N#CC1(Cc2ccc(Cl)cc2)c2ccccc2C=CN1C(=O)c1ccccc1 (centres undefined) | - | - | - | -
CSc1cccc(NC(=O)OC2CCCCCCCCCCC2)c1 | - | - | - | -
CCCC/C(O)=N\S(=O)(=O)c1ccc(N=NN(C)C)cc1 | - | - | - | -
O=C(CCC1CCCC1)NC1CCCCC1 | - | 64.9 | - | 18.0
O=C(O)c1cc(-n2[nH]c(=O)c3ccccc3c2=O)ccc1Cl | - | 148.4 | - | 43.5
CCOC(=O)c1c(NC(=O)C[n+]2ccc(N(C)C)cc2)sc(C)c1C | - | - | . | -
COCCSc1ncnc2c1oc1nc3c(cc12)COC(C)(C)C3 | - | - | - | 23
C/C(CC(=O)N1CCN(C=O)CC1)=N\NC(=O)c1ccc(Cl)cc1 | - | - | - | 10.8
CC12CNCC(C)(CN(C3(O)C(=O)Nc4ccc(Br)cc43)C1)C2=O (centres undefined) | - | - | - | -
N#CCC(=O)N/N=C\c1cccc(OC/C=C/c2ccccc2)c1 | - | 122 | - | 53
CC(=O)O[C@H]1CC(C)(C)C(=C=C/C(C)=C/C=C/C(C)=C/C=C/C=C(C)/C=C/C=C(\C)C(=O)C[C@@]23O[C@]2(C)C[C@@H](O)CC3(C)C)[C@](C)(O)C1 | - | - | - | -
CCc1ccc(/C=N/NC(=O)c2cc(C)on2)s1 | - | + | - | 35
CCOC(=O)c1ccc(NC(=O)c2ccc(NC(=O)c3ccccc3)cc2)cc1 | - | - | - | -
CC(C)Cc1cc(C(=O)N2N=C(C(F)F)CC2(O)C(F)F)c2ccccc2n1 (centres undefined) | - | - | - | -
COc1ccc(/C=N/NC(=O)c2ccc(NC(=O)c3cccc([N+](=O)[O-])c3)cc2)c(OC)c1 | - | - | . | -
CCn1c(/C=C/c2ccccc2)nc2ccccc21 | - | 62 | - | 33
CC1=C(C(=O)Nc2ccccn2)C(c2ccc(Br)cc2)NC(=S)N1 (centres undefined) | - | 50 | - | 37
COc1ccc2[nH]c3nc(SC(C)C)nnc3c2c1 | - | 105 | - | 68
SMILES | SARS PLpro yeast | Shiga toxin inh | NS1 function inh | CHX counter
C(=C\c1ccccc1)/CSc1nc2ncccc2[nH]1 | - | 53.3 | - | 25.2
CNc1nc(NC#N)nc(SC)n1 | - | - | - | -
CC(=O)N1CCN=C1SCc1cccc(Cl)c1 | - | - | - | -
CCCCC(=O)Nc1cnc(NC(=O)c2ccco2)cc1C | - | 63.7 | - | 20.7
CC(Sc1nnc(C2CC2)n1-c1ccccc1)C(=O)N1CCCC1 (centres undefined) | - | . | . | .
CNC(=O)Nc1ccc2snnc2c1 | - | - | - | -
O=C(CCCC(=O)OCC(F)(F)C(F)F)Nc1ccccc1F | - | - | . | -
COc1ccc(C(=O)Nc2ccc(Cl)cn2)cc1Cl | - | 79 | - | 50
N/C(=N\OC(=O)c1ccccc1Cl)c1ccc(Cl)cc1 | - | 62.9 | - | 48.7
COC(=O)[C@@H]1CC2=CC(=O)CC[C@]2(C)[C@@]23O[C@@H]2C[C@@]2(C)[C@H](CC[C@@]24CCC(=O)O4)[C@@H]13 | . | - | . | -
O=C(CN=C1NC(=O)C(c2ccccc2)(c2ccccc2)N1)NCc1ccc(F)cc1 | - | - | - | -
O=C(NNCc1ccc(O)cc1)c1ccccc1Cl | - | 39 | - | 46
O=C(NCC1OCCc2ccccc21)c1ccco1 (centres undefined) | - | 34.2 | - | 19.5
CCOc1ccc(S(=O)(=O)NCCC(=O)N(C)CC(=O)Nc2ccc(N3CCOCC3)cc2)cc1 | - | . | . | .
COc1ccc(C(=O)Nc2ccc3c(c2)OCCO3)cc1S(=O)(=O)N1CCOCC1 | - | . | . | .
C/C(CC(=O)NC12CC3CC(CC(C3)C1)C2)=N\NC(=O)Cc1cccs1 | - | - | - | -
O=C(NCc1cccnc1)c1c[nH]c2cc3c(cc2c1=O)OCCO3 | - | 145 | - | 35
COCCCNC(=O)c1c(N)n(/N=C/c2cccnc2)c2nc3ccccc3nc12 | - | - | - | -
COC(=O)c1sc2nc3c(cc2c1N)COC(C)(C)C3 | - | 198 | - | 80
N/C(=N\OC(=O)c1ccco1)c1ccc(Cl)cc1 | - | 83.7 | - | 61.7
O=C(N/N=C/c1cccnc1)c1ccco1 | - | 66 | - | 26
Nc1ncnc(Nc2ccccc2Cl)n1 | - | - | - | 17
